{
  "source": "the supplement of paper PMC6555819",
  "data": [
    {"tested_on": "VDR:RXRa (NR concentration 270 nM, RXRa partner concentration 90 nM)", "assay": "PBM binding z-score (relative to random genomic background probes); higher = stronger binding; sequences stand for … in GC…GCGATTGACAGCGTAGAATGAAGG", "method": "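Protein-binding microarray (Agilent 4x180K custom design, double-stranded 60-nt probes: 5' GC cap, 34-nt variable region, 24-nt constant primer region; full probe sequence given). Purified or IVT nuclear receptor:RXRα heterodimers (3:1 NR:RXRα, mostly 270:90 nM) or homodimers were incubated for 1 h in PBS with 2% milk and no ligand, then detected with Alexa488 antibodies. Fluorescence from o1-orientation probes (~5 replicates averaged) was converted to z-scores against 500 random hg19 background probes. Variable regions are seed direct-repeat (DR0–DR5) sites, all their single-nucleotide variants and half-site ablations.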", "values": [
      {"sequence": "CCTTACGGCTCACTCCAGGTTATAGCATCGGAGT", "PBM binding z-score": 0.016},
      {"sequence": "AGAATGAGGTTAAGGTCAGGGAAACAGAATACAT", "PBM binding z-score": 3.82},
      {"sequence": "ACTAGTTGGTCAGGTGAGGTCACACACAATTCGG", "PBM binding z-score": 4.8},
      {"sequence": "TGTCAAAGTTCAAAGGTAATGTAAGTATCCACAC", "PBM binding z-score": 4.69},
      {"sequence": "CCCGACAGGTGAAAGGTAACTCAGTCTGGTACGC", "PBM binding z-score": 0.836},
      {"sequence": "GTACCAAGGTGAATAGGTCGTTGACGAGTAGGCG", "PBM binding z-score": 0.987},
      {"sequence": "ATACCAAGGTGATCGTCAGGTCGTTGATACTAAC", "PBM binding z-score": 1.36},
      {"sequence": "AGAGTGAGGTTATACGTAGATCAGGGAAGAAAGT", "PBM binding z-score": 1.6},
      {"sequence": "CCGCCTGGGGCAGAAAGGTTACCATACCATCCGG", "PBM binding z-score": 0.57},
      {"sequence": "CCTGCTAGGTCATGGACAGCTAATCTACAGTATG", "PBM binding z-score": 1.56},
      {"sequence": "ATATGTAAGTTAAGGGTCATTCAGGTTGGTTCGC", "PBM binding z-score": 5.46},
      {"sequence": "ATATGTAGGTTACATCCGGGGCATTCAGGCTATG", "PBM binding z-score": 1.23},
      {"sequence": "AATACAGGGTCACTAGTCCAGAGTAGGTACGAAT", "PBM binding z-score": 4.05},
      {"sequence": "AGAATGAGGTTAAGATCTGGGAAACAGAATACAT", "PBM binding z-score": 1.13},
      {"sequence": "ACTAGCAGGCCATGTTTGGGTCACTCAAACAAAG", "PBM binding z-score": 0.631},
      {"sequence": "CAAACTGGGTCACCGGAAGGTCAAAGTCCGCATG", "PBM binding z-score": 5.93},
      {"sequence": "TCTTGCAGATCAACAGGAGGTTAAGAAAGATCGA", "PBM binding z-score": 0.489},
      {"sequence": "ATACCAAGGTGATCGTGAGGTAGTTGATACTAAC", "PBM binding z-score": -0.169},
      {"sequence": "GCGGCTAGGTCAGGTTGGTCAGCTAACGGGTACG", "PBM binding z-score": 0.482},
      {"sequence": "AGAAAGAGGGCACGCTGAGTTGATAGCAGAGTAG", "PBM binding z-score": 2.39},
      {"sequence": "CAAACTGGGTCAAGGTCAAAGTCGGTTTGTGCCA", "PBM binding z-score": 5.18},
      {"sequence": "TGTCAAAGTCCAAAGGTAACGTAAGTATCCACAC", "PBM binding z-score": 0.386},
      {"sequence": "ATCTCTAGGTAAAACTTCAGTGAATCCCGAGGAT", "PBM binding z-score": -0.0846},
      {"sequence": "ACAGACAGGTGATGAAGGTAACACAGGCTATCAT", "PBM binding z-score": 0.561},
      {"sequence": "GCGACTGGGGCATCGGCAGGTTACCATAACTTAA", "PBM binding z-score": -0.199},
      {"sequence": "CAAACTAGGTCAAAGGTCAAATTCGAGCCAACCA", "PBM binding z-score": 6.75},
      {"sequence": "ACTATTAGTTGACGTAGGGCAACCGATACGACGC", "PBM binding z-score": 0.19},
      {"sequence": "ATCTCCAGGTAACAAGTTCAGTGAAAGAGAGGAC", "PBM binding z-score": 2.42},
      {"sequence": "TCTAGTTGTTCAAAGGTCACACACTCGAAATGCG", "PBM binding z-score": 4.95},
      {"sequence": "TAATATAGGTAAATGCTAGGTGAAAGTCCGATCT", "PBM binding z-score": 0.36},
      {"sequence": "CAAACTAGGTCACAGAGGTAAAAGTCCGTGCGTA", "PBM binding z-score": 4.96},
      {"sequence": "GCGACTGGGGCAAACCAGGTTACCATAAGGTTGG", "PBM binding z-score": 0.416},
      {"sequence": "TCTGCTAGGTCAACGATGGTCAGCTCATCTGCTA", "PBM binding z-score": 1.65},
      {"sequence": "AGAATGTGGTTACCAAAGATCAGGGAAACGCTTG", "PBM binding z-score": -0.233},
      {"sequence": "ATCTCTAGGTAAGACTCAGTTCAGTGAAGAACGC", "PBM binding z-score": 0.833},
      {"sequence": "GTACCAAGGTGAATAGGTCGTTCATGAGTAGGCG", "PBM binding z-score": 1.06},
      {"sequence": "TAGCCTAGGTCACGCGGGCCAGTATAGTGTCGGC", "PBM binding z-score": 3.35},
      {"sequence": "TCATATAGGTAAAAGTTGAAAGTCGGTGTGGTAA", "PBM binding z-score": 1.21},
      {"sequence": "CCGATTAGGTTATGGGGCATTCAGGCAACGGTGA", "PBM binding z-score": 0.0574},
      {"sequence": "ACTAGCAGGCCTAGGGTCACTCAAGATTAGTCCG", "PBM binding z-score": 2.03}
    ]}
  ]
}
